Source: PubChem (The Scripps Research Institute Molecular Screening Center)
Rows were chosen to be rich in hits. Some 1.2% of all compounds tested hit in one or more screens of this group.
GALR2 agonist: activates the human galanin receptor 2; actives 0.48% (n = 140,000); O43603; activation, % (no concentration beside the values); GALR2-expressing cells, agonist activation read-out; in the data active = activation above about 5%, passing the limit was not always enough;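 note: 0% = vehicle buffer wells and 100% = reference agonist at full effect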
Target sequence (O43603 whole entry, looked up): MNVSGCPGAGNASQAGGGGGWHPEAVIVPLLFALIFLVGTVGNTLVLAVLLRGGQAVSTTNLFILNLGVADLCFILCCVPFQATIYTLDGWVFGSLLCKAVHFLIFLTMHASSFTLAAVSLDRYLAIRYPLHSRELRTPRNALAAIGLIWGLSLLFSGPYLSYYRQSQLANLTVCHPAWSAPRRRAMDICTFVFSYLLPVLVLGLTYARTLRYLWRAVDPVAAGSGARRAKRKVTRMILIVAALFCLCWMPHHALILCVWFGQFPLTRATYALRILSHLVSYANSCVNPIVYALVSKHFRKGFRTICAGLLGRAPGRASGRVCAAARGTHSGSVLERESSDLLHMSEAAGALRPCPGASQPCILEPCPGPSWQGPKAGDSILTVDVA
S1P2 blocker: antagonists of human S1P2 receptor. O95136. cell-based S1P2 antagonist assay, inhibition at 5 uM. inhibition, % at 5 µM. actives 0.21% (n = 97,000). AID 736; in the data active = inhibition above about 45%;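 note: CRE beta-lactamase reporter cells expressing human S1P2 stimulated with S1P; 0% = agonist at EC80 alone and 100% = agonist plus reference antagonist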
GALR2 blocker: antagonists of human galanin receptor 2 (GALR2) | O43603 | GALR2-expressing cells, antagonist mode | inhibition, % at 4 µM | actives 0.39% (n = 140,000);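 note: cells stimulated with galanin 1-16 at roughly its EC80; 0% = agonist challenge control and 100% = basal control without agonist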
S1P2 agonist: activates the human S1P2 receptor; actives 0.46% (n = 97,000); activation, % at 4.5 µM; S1P2-expressing cell line, agonist reporter read-out; O95136; in the data active = activation above about 16%;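 note: 0% = vehicle low control and 100% = maximal reference agonist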
GALR2 blk conf: confirmation of human galanin receptor 2 (GALR2) antagonists; inhibition, % at 4 µM; shares compounds with GALR2 blocker; GALR2-expressing cells, antagonist mode, inhibition; actives 60% (n = 480);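 note: cells stimulated with galanin at about its EC80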
BLA inhib ctr: counter-screen for GALR2 antagonists: beta-lactamase reporter inhibitors; shares compounds with GALR2 blocker; CHO NFAT-BLA reporter, beta-lactamase FRET, thapsigargin-stimulated; inhibition, % at 4.2 µM; actives 36% (n = 480);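 active = inhibition above the mean inhibition across tested compounds plus 3 SD, cut at about 27% in these data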;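 note: 0% = 500 nM thapsigargin stimulated wells and 100% = unstimulated BSA only wells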
The depositor's hits bear a star; i = inactive; · = no result given. Cut-off read from the data, not from the text of the source, unless noted: active = inhibition above about 27%; inactive = the rest.

SMILES	GALR2 agonist	S1P2 blocker	GALR2 blocker	S1P2 agonist	GALR2 blk conf	BLA inhib ctr
CC(C)(C)C(=O)Oc1ccc2cc(-c3ccc4ccccc4n3)c(=O)oc2c1	0	·	9	·	·	·
CCOc1ccc(OCC)c(S(=O)(=O)NNC(=O)c2c(C)nc3ccccn23)c1	1	·	3	·	·	·
Cc1ccn2c(Nc3ccc4c(c3)OCO4)c(-c3ccccn3)nc2c1	-2	·	30*	·	20	26
COc1ccc(-c2cc(N)n(S(=O)(=O)c3ccc(F)cc3)n2)cc1OC	-2	11	-4	15	·	·
CC(=O)C(=Nc1ccccc1Cl)NNc1ccc(Cl)cc1	-2	-31	28*	-4	14	0
Cc1ccc(NC2=Nc3ccccc3N3C2=Nc2c(c(C)nn2-c2ccccc2)C3c2ccc(O)c(O)c2)cc1 (stereo not given)	4	77*	58*	-9	51*	69*
COc1ccc(/C=N/NC(=O)C2c3ccccc3Oc3ccccc32)c(OC)c1	-1	-23	4	-3	·	·
CC(=O)N(Cc1cc(=O)[nH]c2ccccc12)c1ccc(C)cc1	-1	i	-1	-6	·	·
Cc1cccc(NC(=O)/C=C/c2ccc([N+](=O)[O-])s2)c1	0	·	32*	·	46*	47*
Cc1cc(C(=O)N/N=C/c2cc(Cl)cc([N+](=O)[O-])c2O)c2ccccc2n1	-2	·	-13	·	·	·
COc1ccccc1-c1cc(C(F)(F)F)nc(S(=O)(=O)CCCC(=O)O)n1	-2	-9	-9	-7	·	·
COc1cccc(C2=CC(c3ccccc3)n3ncnc3N2)c1 (stereo not given)	-1	25	27*	-7	30*	36*
O=C(/C=C/c1ccc(Cl)c([N+](=O)[O-])c1)Nc1cccc(NC(=O)c2ccco2)c1	-2	·	6	·	·	·
Oc1sc(C=Nc2ccc(F)cc2)c2ccccc12	-2	27	39*	-7	27*	14
CCOC(=O)N1CCN(c2ncnc3c2[nH]c2ccc(F)cc23)CC1	-2	58*	38*	-7	47*	4
CCOc1cc(/C=N/NC(=O)CSc2nncn2C)ccc1OCc1cccc(C)c1	0	·	6	·	·	·
Cc1cnnn1-c1ccc(C(=O)CCl)cc1	-2	9	3	-3	·	·
CCOc1cccc(NC(=O)Cc2cccs2)c1	0	·	-7	·	·	·
COc1ccc(C2CC(c3ccccc3)=NN2C(=O)CN2N=NC3C(=O)N(c4cccc(F)c4)C(=O)C32)cc1 (stereo not given)	-2	·	8	·	·	·
CN(C)CCNC(=O)/C=N/O	0	·	5	·	·	·
CCCCSc1nc(C)cc(C)c1S(=O)(=O)c1ccccc1C	-2	10	-14	1	·	·
CC(=O)c1c(C)nc(-c2ccc(Cl)cc2)nc1N=CN(C)C	-3	-5	31*	-4	20	12
CCc1ccccc1NC(=S)N1CCN(c2ccccn2)CC1	-3	·	28*	·	12	-3
Cc1cc(Nc2ccccc2)nc(NCc2ccccc2)n1	-1	·	42*	·	50*	31*
CC(=O)c1c(C)[nH]c(C(=O)COc2cc(C)ccc2C(C)C)c1C	-2	66*	33*	-1	50*	18
SMILES	GALR2 agonist	S1P2 blocker	GALR2 blocker	S1P2 agonist	GALR2 blk conf	BLA inhib ctr
O=C1NC(c2ccccc2)C(C(=O)c2cccs2)C(O)(C(F)(F)F)N1 (stereo not given)	-4	10	33*	-3	9	0
Cc1ccc(CNc2nc(C)nc3sc4c(c23)CCC4)cc1	-2	14	3	-6	·	·
CC(=O)N1CCN(c2nc3cc4c(cc3nc2NS(=O)(=O)c2ccccc2)OCCO4)CC1	1	16	10	-3	·	·
CCOC(=O)C1=C(CSc2nc(-c3ccccc3)ccc2C#N)OC(N)=C(C#N)C1c1ccccc1 (stereo not given)	-1	-4	17	-5	·	·
Cc1cccn2c(=O)c(/C=C(\C#N)S(=O)(=O)c3ccccc3)c(N3CCC(C(N)=O)CC3)nc12	-1	0	-2	-2	·	·
C/C(CC(=O)Nc1c(C)cc(C)cc1C)=N\NC(=O)c1cnccn1	1	·	-1	·	·	·
O=C(c1ccccc1Oc1ccccc1)N1CCN(c2ccccc2F)CC1	-2	-17	1	1	·	·
